Data as given in the supplement of paper PMC11417369.
Over roughly 25,000 sequences, “ln(normalized median fluorescence intensity)” has its median near 7.1; the highest 2% begin near 10. The sample as a whole holds a higher share of the highest values than the screen did.

Each sequence was assayed on PfSIP2 AP2 domain 1 (GST-tagged) (assay: gcPBM binding intensity (ln(normalized median fluorescence intensity)); higher = stronger DNA binding).
In short: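 Binding intensity values are the highest Masliner-normalised natural-log median intensity among replicate spots of either probe orientation. The binding step lasted 1 h in 1× PBS with 1% milk, 0.2 mg/ml BSA, 0.5% salmon testes DNA and 0.03% Triton X-100, using GST-tagged P. falciparum DNA-binding domains expressed in E. coli on an Agilent 4 × 180k array of primer-extended double-stranded 36-bp intergenic genomic probes plus negative controls. Alexa488 anti-GST antibody and a 488 nm scan detected bound protein.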

| Sequence | gcPBM binding intensity (ln) |
| --- | --- |
| AATATATATATATGTGCACACATATATAATATGTAT [CACACA_site716] | 8.55 |
| TAATAAGTACCTTTTGCATGTGGCACGCTTTTTTTT [TGCATGCA_site573] | 6.75 |
| TTATAGCCTGTGAAGAGTACATTTTTATTTTTTATT [XGTACX_site4105] | 6.85 |
| TATTTATATGTATATACATGCACATATATATGAAAC [TGCATGCA_site1005] | 7.7 |
| ACATATATATATTTATATATATATATATATATGTGA [CACACA_negctrl_site613] | 7.44 |
| ATATTTATTTGTTAGTGTACATACATATATATATAT [XGTACX_site1347] | 9.24 |
| CATGTATTTTATATTACACACTAATATTATATATAT [CACACA_site1508] | 7.51 |
| TAGTTTTTTATAAAATTATTTATATAAAGGTAAAAA [CACACA_negctrl_site490] | 7.1 |
| GGTAGAAAATCAGTTAAACACACACCGAAAAAAAAA [CACACA_site8934] | 7.24 |
| CATTATAAAAAATAAAAAAGAAATAATTGTATATGC [CACACA_negctrl_site478] | 7 |
| AATGTACACCCACCCACACACAAACAAATATATATA [CACACA_site5521] | 7.62 |
| TTTATTTTAAAATATAGTACGCAAATAAAAATAAAT [XGTACX_site7783] | 7.33 |
| AATATATGTAAATGGACACACACATATATATATATA [CACACA_site9220] | 9.61 |
| AGGTTTTCTTAAATAGTGCATTATAACAAAAATAAA | 9.66 |
| CATATTTACATTAAGTGTACTTATGAATATATATAC [XGTACX_site7962] | 7.03 |
| AAATAATTAGAAATAGTGCACATAATTAAGGGATAC | 10.1 |
| ATTATTTGATTAAAGGTGCAAGGATAATAATAAAAC | 10.3 |
| TTAATTACACAAAAAAGTACTTGATATTGTTTATTA [XGTACX_site3449] | 6.85 |
| TAATATTTTAATTGTGTGCACATTAATATTATAAAA | 9.3 |
| ATAATAAAAAAAATTAGTACATATATAAATATAAAT [XGTACX_site1937] | 6.85 |
| ATATTTATATATAGTAGTACTTTCAATAATTTAAAT [XGTACX_site7276] | 7.05 |
| ACGACATATGGATGATGTACTATCTTTATTATACAT [XGTACX_site6857] | 6.89 |
| TTTTGTTATTTTGAAGTGCACTTTCCACTTAATATA | 11 |
| AAAAATAAGATATATACACACATATAAATATAAATA [CACACA_site7396] | 6.82 |

| Sequence | gcPBM binding intensity (ln) |
| --- | --- |
| ATATATATATATATAACACACGTGTATTTATCTGTA [CACACA_site5922] | 9.33 |
| TTATTTATTCTATGTGCATGTTATTTTTTTTTTTCG [TGCATGCA_site262] | 7.6 |
| TATCATGTTTTTATGGTGCATGAAATCACACATTGA | 9.32 |
| AAATAAATAAATAGAGTGCATATATATATATATTTT | 8.61 |
| AGACCTTTAATTTGTGTGCACATAATTAGTGTACAT [GTGCAC_site9434] | 8.49 |
| ATAAAAATAAAAAGTGTGCACACAAAAATATATATA [GTGCAC_site9931] | 8.78 |
| AAGTATTATTTTTATGCATGTGAAGTGCAAAATAAA [TGCATGCA_site198] | 9.56 |
| CTTAATTTAATGAAATGTACATATAAAAATATTATA [XGTACX_site3303] | 7.11 |
| ACAAAGTAAAATAATGCATGTAGGTATACATAATTA [TGCATGCA_site607] | 6.64 |
| ATTATGCACCAACACACACACACACTCCTAAAAAAT [CACACA_site8822] | 11.1 |
| TCTTTTTTTTTTTTTTTTTTTTTTTATTTATTCATA [CACACA_negctrl_site1827] | 6.85 |
| GAAAGAAATAAAGGTGGTACATAAATAAAAACTAAG [XGTACX_site4826] | 7.38 |
| CCATTAAGACACATTGCACACGTGCACCCATAGAAA [CACACA_site4388] | 12.4 |
| AACAAAGAAAATACATGTACAAAAAATATTAACGAA [XGTACX_site287] | 7.22 |
| AATATATAGAGAGATATGCACACTGTATGAATGCAC [CACACA_site2677] | 10.3 |
| ATATATATATGTTAGGTGCATATATATTTTGTGGAT [GTGCAC_site9964] | 9.6 |
| TTTATATTTATGATGGGTACACAAAATTTTACCCAT [XGTACX_site1504] | 6.96 |
| ATTTAAGTAGTACATACACACACATATACAAAAAGA [CACACA_site9317] | 7.39 |
| TTTTGTTATTTTTCAGTGCAATATGATAATAATATA | 7.72 |
| GTCTATATATTTTAGGTGCAACGTAAATGTAAAAAT | 10.7 |
| CATATATAAATATGTATGCACTTTAACAAAATGTAT | 7.74 |
| TAACAAAACCTTATATGTACACACATATACATCACA [XGTACX_site6772] | 7.16 |
| TTTATTTATGTGTGGGTGCATATACGTATGATGTAT | 10.6 |
| TTACGAATTACATATTGTACATATGCACAATTTTAA [XGTACX_site6802] | 7.4 |

| Sequence | gcPBM binding intensity (ln) |
| --- | --- |
| ATTTTTTATATTTAGTGTACATGTTTTAATTTATAA [XGTACX_site7512] | 7.29 |
| TCCTTTTGAACCCTTTTTCTCACAAGACCTTTATAT [TGCATGCA_negctrl_site413] | 7.05 |
| AGCACACGCAGACACACACACACACGCACACGCACA [CACACA_site6306] | 8.43 |
| AAAGGTTTATATGATACACACATAAGTGATCAGGTT [CACACA_site190] | 6.75 |
| GTCTAAAAATAAAAAGTGCATTTGTTTAATATTTTG | 9.52 |
| TAATACCATTGTCATGCATGCACATTATTACTCTAA [TGCATGCA_site160] | 7.38 |
| TGAACATTATAGAAAAGTACTTAGTTTTTAAAAAGA [XGTACX_site6864] | 7 |
| CCAATGTTTTCTTGTGTACACATCATTAAAGAAAAA [CACACA_site5300] | 7.96 |
| TACATAAACTTTATAACACACACTTATATATATATA [CACACA_site1106] | 9.34 |
| TTGATTACACTGAAGTGTACATATATATATATATAT [XGTACX_site3532] | 9.07 |
| ATAAAAAACTCAGAGCGTACATAATTTTTTCTATTT [XGTACX_site2803] | 7.24 |
| AAAAAAAAAAAAAAAAAAAAAAAAATATATAATTTA [CACACA_negctrl_site583] | 8.71 |
| TGCTTATATATACGTGCACACATATATATAAGATAT [CACACA_site8516] | 9.74 |
| GATTGATTATATGTGTGTACTTATATGTTAAAAAAA [XGTACX_site4784] | 7.29 |
| ATAGTAATGCATAAATATATATTATATATATATATA [XGTACX_negctrl_site576] | 9.1 |
| ATCATATTTATATTGGTGCATTATGCATGAAATTTA [GTGCAC_site9571] | 9.94 |
| TATGAAAAAATATATACACACATAATAAAGGTATAT [CACACA_site3737] | 6.9 |
| ATGTATGCAAAAATGGTGCATATTAAATGTATAACA [GTGCAC_site9722] | 11.1 |
| ACTAATAATTTGTCGGTGCATAAAATTATTTTTATT [GTGCAC_site9840] | 10.7 |
| ATACTATTTAAATGGGTGCTAAAAATAACAAAAATT | 8.88 |
| TACTTTTATATGAATACACACAGGAATATAAATATG [CACACA_site7647] | 7.2 |
| GTTCATTCATTTTAATGTACAAATTTAACTTTTTCT [XGTACX_site680] | 6.91 |
| ATGTAAGTTGTGCATTCACACACATATATATATATA [CACACA_site9086] | 9.26 |
| ATTATCAATATGAAGGTGCATTTAAATAATATTTAC | 10.7 |

| Sequence | gcPBM binding intensity (ln) |
| --- | --- |
| TATTTATAAATATGTGTGCACAATTTATTTTATAAT | 9.67 |
| AATTTGGTGTGTGTAAAAGTATGTGTCTATATTTAT [GTGCAC_negctrl_site166] | 7.11 |
| GAAGTTAGTGTTGACTGTACATATATATGTATATAT [XGTACX_site7243] | 7.21 |
| ATTTTCTTTCTATGCACACGCACGTATTTGCACCCA [CACACA_site3350] | 11.9 |
| TACAATTCGTAATACACACACATATAAATAAATATT [CACACA_site7720] | 7.28 |
| CATTAATAACAAAGTTGTACAAGATAATATTATATG [XGTACX_site6832] | 7.26 |
| CATTTTCATTTTAAGGTGCATTAATATTTATTTTAA [GTGCAC_site9437] | 10.4 |
| AGGTGCAAAAATAAAACATGCAAAAATAAAAATGAA [TGCATGCA_site502] | 9.93 |
| TTCATTGTGTTAACGGTGCATATATTTTTTCACCGT [GTGCAC_site9464] | 10.3 |
| TTATATTTAGTATATGCACACTTTATGTTTGTTATT [CACACA_site5163] | 7.74 |
| TGTGCCCAAAATTATGCACACACCTAAAATTAATTT [CACACA_site2914] | 7.79 |
| TTATATAAAGAATGTACACACAGAAATGCACCCACA [CACACA_site2282] | 12.2 |
| AACATATATAAATACACACACATATATATATGAAAT [CACACA_site4312] | 7.05 |
| AAAAAAAAAAGAAATTGTACTTTTTGTTTAATAATT [XGTACX_site4681] | 6.65 |
| ACAAATACAAAAAAAGGTACACACATAATATATTTA [XGTACX_site5515] | 7.04 |
| TCATTTTAATTAAAAGTGCAAAAAATAATATAACTA [GTGCAC_site9968] | 8.31 |
| AAAAAAAAAAAAAAAGCACACATATAAATATGAATA [CACACA_site8391] | 7.5 |
| TTTTATGCATGTGAAGTGCAAAATAAAAAATAAAAT [GTGCAC_site9612] | 10.2 |
| TATAATAATATTATAGTGCATATTATTTATATATAA [GTGCAC_site9820] | 8.67 |
| AAAAAAAGAAATTAGGTGCATAGCATTAACCGATAA [GTGCAC_site9582] | 10.1 |
| TATATATATATATGTGGTACATAAAATTATTATTTT [XGTACX_site4554] | 9.55 |
